In the supplement of paper PMC4206467:

test system: Perkinsus marinus PRA240; experiment: ATP content (proliferation) relative to DMSO control; higher = more parasite growth (less inhibition); conditions: 20 µM; 4 days
Description: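 Perkinsus marinus PRA240 trophozoites (2-5x10^6 cells/ml, 100 µl, 96-well) were exposed once to MMV Malaria Box compounds at 20 µM (0.1% DMSO) in triplicate. ATP content (ATPlite bioluminescence) was read at day 4 post-exposure and normalised to DMSO + cells control wells (100% activity). Compounds were identified by joining plate and well to the Malaria Box list.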

Compound	ATP content [%]
COc1ccc(C(=O)C(CCC(CNC(C)(C)C)C(=O)c2ccc(OC)cc2)CNC(C)(C)C)cc1 (stereo not given)	120
Oc1ccccc1CN1CCN(C(c2ccccc2)c2ccccc2)CC1	128
Cc1ccc(Nc2nc(N)c3ccccc3n2)cc1Cl	4.69
COc1ccc(-c2cc(=O)oc3c4c(ccc23)OCN(Cc2ccc(F)cc2)C4)cc1	130
CCOc1cc(Br)c(C(C)NC(=O)c2cccc(OC)c2)cc1OCC (stereo not given)	115
COc1ccc2c(c1)C1(Nc3ccccc3-c3nc4ccccc4n31)C(=O)N2 (stereo not given)	113
COc1ccccc1N1C(=N)SC(=Cc2ccc(OCc3ccccc3F)cc2)C1=O	57.5
COc1ccc(C(=O)C2CC2c2ccc(Cl)cc2)cc1 (stereo not given)	199
Brc1ccc(Nc2nc3ccccc3nc2Nc2ccc(Br)cc2)cc1	18.3
CCCCC(O)(c1ccc(Cl)cc1)C(CN1CCOCC1)c1ccc(Cl)cc1 (stereo not given)	131
CCN(CC)S(=O)(=O)c1ccc(-c2csc(Nc3ccc(C)c(C)c3)n2)cc1	142
CCOc1ccc2nc(C)cc(Nc3ccc(N(C)C)cc3)c2c1	86.6
COc1ccc(C2c3ccc4ccccc4c3Oc3ncn(CCCn4ccnc4)c(=N)c32)cc1OC (stereo not given)	121
O=C(Nc1ccc(CN2CCOCC2)cc1)c1ccc(-c2ccc(Br)cc2)o1	89.4
COc1ccc(N2CCN(C(CNC(=O)CC(C)(C)C)c3ccc4c(c3)OCO4)CC2)cc1 (stereo not given)	211
COc1ccc(C=C2SC(Nc3ccccc3)=NC2=O)cc1	61.4
CCCCc1ccc(NS(=O)(=O)c2cc3c4c(c2)CCN4C(=O)CC3)cc1	115
O=C(Nc1ccc(N2CCCCC2)c(Cl)c1)c1ccc(Br)o1	33.7
CCCCNCC(O)(c1ccc(Cl)cc1)c1ccc(Cl)cc1	103
COc1ccc2nc(N)nc(C)c2c1	88

Compound	ATP content [%]
CCOC(=O)c1cnc2ccc(OC)cc2c1Nc1ccc(N2CCN(C)CC2)cc1	106
COc1ccc(N2CCN(C(CNC(=O)C3CCCCC3)c3ccc4c(c3)OCO4)CC2)cc1 (stereo not given)	114
N=c1n(CCN2CCCCC2)c2ccccc2n1CC(O)c1cccc(Br)c1 (stereo not given)	116
FC(F)(F)c1ccc(Nc2nnnc3ccccc23)cc1	44
CCN(CC)CCn1c(=N)n(CC(O)c2ccc(Cl)c(Cl)c2)c2ccccc21 (stereo not given)	110
CC1=C(CC(=O)c2cccc([N+](=O)[O-])c2)C(=O)c2ccccc2C1=O	136
Cc1ccc(C(=O)c2oc3ccc4c(C)cc(=O)oc4c3c2C)cc1	123
Cc1nc2ccccc2c(O)c1CC=C(Cl)Cl	50.4
COc1ccc(-c2nonc2NC(=O)c2cccc(Cl)c2)cc1OC	135
O=C(Nc1ccccc1O)c1ccc(-c2ccc(Cl)cc2Cl)o1	82.5
CCOC(=O)c1c(C)n(-c2ccccc2)c2ccc(OC(=O)c3cc(OC)c(OC)c(OC)c3)cc12	141
COCCNC(=O)c1ccc(OC2CCN(Cc3ccc(F)c(F)c3)CC2)c(Cl)c1	86.4
CCC(O)c1ccc(Br)cc1NC(=O)c1cccc(Cl)c1 (stereo not given)	127
OC(CNCc1ccccc1)Cn1c2ccccc2c2ccccc21 (stereo not given)	105
CN1CCN(c2ncnc3c2[nH]c2ccc(Cl)cc23)CC1	111
OC1=C2C(=Nc3ccccc3SC2c2ccc(Br)cc2)c2ccccc21 (stereo not given)	45.9
CC(C)=CCN1CCC(C(=O)Nc2ccc(-c3nc4ccccc4[nH]3)cc2)CC1	81.5
COc1ccc(CCN2CCC(CN(C)Cc3cnn(-c4ccccc4)c3)CC2)cc1	110
CC(C)c1ccc(CNCC(O)c2ccccc2)cc1 (stereo not given)	117
CCN(Cc1ccccc1)C1CCN(Cc2cc(Br)ccc2O)CC1	171
